# Test results as given in PubChem BioAssay (Tox21).
# Results filed as inconclusive are left out. Entries that show only a call come without a potency. Values without a mark were called inactive. Activity calls are given as the source filed them. Unless noted, calls come from the whole dose curve; as a rule, active = well fitted curve in the direction sought with a large enough effect in the repeat runs; inconclusive = weak or mixed curves; inactive = no such curve, though single readings can be large; an effect the other way counts as inactive or inconclusive.
# Tests used:
# [1] = qHTS assay to identify small molecule antagonists of the vitamin D receptor (VDR) signaling pathway - cell viability counter screen (AID 743225); note: nearly all actives have a fitted effect of over 50% in size
# Method in brief: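 Cytotoxicity counter screen read by CellTiter-Glo luminescence (30 min, room temperature) in the same wells as the VDR-bla antagonist readout. HEK 293T VDR-UAS-bla cells had 16 h at 37C with compound and 3 nM (final) 1-alpha,25-dihydroxyvitamin D3, then 2 h with FRET substrate.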
# [2] = qHTS assay to identify small molecule agonists of the NFkB signaling pathway (AID 1159509; active = well fitted curve in the direction sought with a large enough effect in the signal ratio in the repeat runs, not every such curve was filed as active; the % refers to the signal ratio; note: series mostly up to about 61 µM)
# Method in brief: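 Agonist activity was read as beta-lactamase-driven FRET change (460 and 530 nm emission, 405 nm excitation) following 1.5 hr substrate loading at room temperature. Beforehand, ME-180 NFkB-bla reporter cells were treated with compounds for 5 hr at 37 C.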
# [3] = qHTS assay to identify small molecule agonists of the NFkB signaling pathway - cell viability counter screen (AID 1159515; calls by dose curve; note: series mostly up to about 61 µM; nearly all actives have a fitted effect of over 55% in size)
# Method in brief: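 Counter screen run alongside the NFkB-bla agonist assay: ME-180 reporter cells exposed to compounds for 5 hr, then lysed with CellTiter-Glo in the same wells. Luminescence, read after 30 min, reflects viable cells.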
# [4] = qHTS assay to identify small molecule agonists of the endoplasmic reticulum stress response signaling pathway (AID 1159516; active = well fitted activation curve with a large enough effect in the signal ratio in the repeat runs, not every such curve was filed as active; the % refers to the signal ratio)
# Method in brief: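 For this screen, HeLa cells stably carrying beta-lactamase under the ER stress response element received test compounds, positive controls or DMSO for 5 hr at 37 C; B/G FRET substrate was then added and dual-wavelength emission recorded.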
# [5] = qHTS assay to identify small molecule agonists of the endoplasmic reticulum stress response signaling pathway - cell viability counter screen (AID 1159517; calls by dose curve; note: series mostly up to about 61 µM; nearly all actives have a fitted effect of over 50% in size)
# Method in brief: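 ESRE-bla HeLa cells (1,500/well) were plated overnight at 37 C and exposed to compounds for 5 hr. After the 2 hr beta-lactamase substrate read, CellTiter-Glo went into the same wells, and luminescence was read after 30 min at room temperature.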
# [6] = qHTS assay to identify small molecule antagonists of the retinoid-related orphan receptor gamma (ROR-gamma) signaling pathway - cell viability counter screen (AID 1159520); note: nearly all actives have a fitted effect of over 50% in size
# Method in brief: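 Cytotoxicity was read from cellular ATP (CellTiter-Glo luminescence) after 16 hr at 37 C with 1 uM doxycycline induction. The inducer was added 2 hr after compound transfer to Tet-on ROR gamma CHO cells.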
# [7] = target: Nuclear receptor ROR-gamma (Homo sapiens) (UniProt P51449); test: qHTS assay to identify small molecule antagonists of the retinoid-related orphan receptor gamma (ROR-gamma) signaling pathway (AID 1159521; note: top concentration of the series differs between compounds; nearly all actives have a fitted effect of over 50% in size)
# Method in brief: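 Antagonist read-out: drop in luminescence (ONE-Glo) from an RORE-LUC reporter in CHO cells with doxycycline-inducible ROR-gamma; 2 hr compound pretreatment, 1 uM doxycycline, 16 hr incubation at 37 C.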
# [8] = qHTS assay to identify small molecule agonists of the AP-1 signaling pathway - cell viability counter screen (AID 1159525; calls by dose curve; note: nearly all actives have a fitted effect of over 55% in size)
# Method in brief: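 Intracellular ATP by Cell Titer Glo luminescence (30 min, RT) in the same ME-180 AP-1-bla wells after the 5 h compound exposure at 37 °C. Normalised to tetra n-octyl ammonium bromide and DMSO controls.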
# [9] = qHTS assay to identify small molecule agonists of the AP-1 signaling pathway (AID 1159526; calls by dose curve)
# [10] = target: Retinoic acid receptor RXR-alpha (Homo sapiens) (UniProt P19793); test: qHTS assay to identify small molecule agonists of the RXR signaling pathway (AID 1159527; calls by dose curve; note: nearly all actives have a fitted effect of over 35% in size)
# Method in brief: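 Agonist-mode beta-lactamase reporter assay: HEK 293T RXR-alpha-UAS-bla cells treated 16 hr at 37 C with compounds, 9-cis retinoic acid as positive control. LiveBLAzer FRET substrate, 405 nm excitation, 460/530 nm emission.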
# [11] = qHTS assay to identify small molecule agonists of the RXR signaling pathway - cell viability counter screen (AID 1159529)
# Method in brief: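 CellTiter-Glo luminescence gave viability in the wells also read for beta-lactamase. Cells (RXR-alpha-UAS-bla HEK 293T, 2% charcoal-stripped FBS medium) had 5 hr plating, then 16 hr compound exposure at 37 C; tetraoctyl ammonium bromide served as positive control.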
# [12] = qHTS assay to identify small molecule antagonists of the retinoid acid receptor (RAR) signaling pathway - cell viability counter screen (AID 1159551); note: nearly all actives have a fitted effect of over 35% in size
# Method in brief: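 Measured by luminescent ATP detection, viability reflects C3RL4 cells treated 6 h at 37 C with test chemicals in the presence of 1 uM (final) retinol.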
# [13] = qHTS assay to identify small molecule antagonists of the retinoic acid receptor (RAR) signaling pathway (AID 1159552; note: nearly all actives have a fitted effect of over 50% in size)
# Method in brief: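 Luminescent RARE reporter read-out in C3RL4 cells: 6 hr co-treatment at 37 C of test compounds with retinol at 1 uM final. Cells plated overnight beforehand; luciferase reagent incubated 30 min at room temperature before reading.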
# [14] = qHTS assay to identify small molecule agonists of the retinoic acid receptor (RAR) signaling pathway (AID 1159553); note: potency is the fitted concentration of half-maximal effect
# Method in brief: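 6 hr compound exposure (DMSO vehicle) of overnight-plated C3RL4 RARE-luc cells at 37 C; luminescence quantified after 30 min RT with luciferase reagent.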
# Sequence of Retinoic acid receptor RXR-alpha (Homo sapiens) (P19793 whole entry, looked up): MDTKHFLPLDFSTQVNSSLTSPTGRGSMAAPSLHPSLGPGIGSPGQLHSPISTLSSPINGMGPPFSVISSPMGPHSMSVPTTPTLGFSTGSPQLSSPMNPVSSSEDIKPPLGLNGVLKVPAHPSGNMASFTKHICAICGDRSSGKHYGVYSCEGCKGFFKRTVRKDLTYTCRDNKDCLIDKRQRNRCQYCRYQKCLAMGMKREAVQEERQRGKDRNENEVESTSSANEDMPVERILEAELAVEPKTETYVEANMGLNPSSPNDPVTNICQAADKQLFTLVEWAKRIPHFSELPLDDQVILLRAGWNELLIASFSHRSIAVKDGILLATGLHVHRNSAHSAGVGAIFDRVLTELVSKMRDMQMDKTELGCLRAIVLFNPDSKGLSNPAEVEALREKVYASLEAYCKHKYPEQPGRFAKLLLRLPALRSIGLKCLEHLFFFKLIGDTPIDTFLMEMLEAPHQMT
smiles,measurement,setting,value
Clc1cc2c(cc1Cl)Oc1cc(Cl)c(Cl)cc1O2,"viability change, negative = cytotoxic",[1],2.97% [at 0.281 µM]
same,activation,[2],-0.0516% [at 0.281 µM]
same,"activity, negative = cytotoxic",[3],-0.991% [at 0.281 µM]
same,activation,[4],-5.12% [at 0.281 µM]
same,"activity change, negative = cytotoxicity",[5],-1.54% [at 0.281 µM]
same,"activity, negative = cytotoxicity",[6],0.49% [at 0.349 µM]
same,"activity change, negative = inhibition",[7],16.4% [at 0.35 µM]
same,"viability change, negative = cytotoxic",[8],-6.16% [at 0.29 µM]
same,activation,[9],0.434% [at 0.29 µM]
same,activation,[10],5.21% [at 0.29 µM]
same,"activity change, negative = cytotoxicity",[11],-1.01% [at 0.29 µM]
same,"activity change, negative = cytotoxicity",[12],3.92% [at 0.349 µM]
same,"activity, negative = inhibition",[13],-3.48% [at 0.349 µM]
same,activation,[14],-1.63% [at 0.338 µM]
CN(C)CCc1c[nH]c2cccc(OP(=O)(O)O)c12,Potency,[1],inactive
same,outcome,[2],inactive
same,outcome,[3],inactive
same,outcome,[4],inactive
same,Potency,[5],inactive
same,Potency,[6],inactive
same,Potency,[7],inactive
same,Potency,[8],inactive
same,outcome,[9],inactive
same,Potency,[10],inactive
same,Potency,[11],inactive
same,Potency,[12],inactive
same,Potency,[13],inactive
same,Potency,[14],inactive
O=C(O)c1c(Cl)ccc2cc(Cl)cnc12,Potency,[1],inactive
same,outcome,[2],inactive
same,outcome,[3],inactive
same,outcome,[4],inactive
same,Potency,[5],inactive
same,Potency,[6],inactive
same,Potency,[7],inactive
same,Potency,[8],inactive
same,outcome,[9],inactive
same,Potency,[10],inactive
same,Potency,[11],inactive
same,Potency,[12],inactive
same,Potency,[13],inactive
same,Potency,[14],inactive
CC(C)(C1CCC(O)CC1)C1CCC(O)CC1 (stereo unspecified),Potency,[1],inactive
same,outcome,[2],inactive
same,outcome,[3],inactive
same,outcome,[4],inactive
same,Potency,[5],inactive
same,Potency,[6],inactive
same,Potency,[7],inactive
same,Potency,[8],inactive
same,outcome,[9],inactive
same,Potency,[10],inactive
same,Potency,[11],inactive
same,Potency,[12],inactive
same,Potency,[13],inactive
same,Potency,[14],inactive
CCOP(=O)(CN(CCO)CCO)OCC,Potency,[1],inactive
same,outcome,[2],inactive
same,outcome,[3],inactive
same,outcome,[4],inactive
same,Potency,[5],inactive
same,Potency,[6],inactive
same,Potency,[7],inactive
same,Potency,[8],inactive
same,outcome,[9],inactive
same,Potency,[10],inactive
same,Potency,[11],inactive
same,Potency,[12],inactive
same,Potency,[13],inactive
same,Potency,[14],inactive
O=C1CC(=O)NC(=O)N1,Potency,[1],inactive
same,outcome,[2],inactive
same,outcome,[3],inactive
same,outcome,[4],inactive
same,Potency,[5],inactive
same,Potency,[6],inactive
same,Potency,[7],inactive
same,Potency,[8],inactive
same,outcome,[9],inactive
same,Potency,[10],inactive
same,Potency,[11],inactive
same,Potency,[12],inactive
same,Potency,[13],inactive
same,Potency,[14],inactive
CC(=O)CN(CC(C)=O)N=O,Potency,[1],inactive
same,outcome,[2],inactive
same,outcome,[3],inactive
same,outcome,[4],inactive
same,Potency,[5],inactive
same,Potency,[6],inactive
same,Potency,[7],inactive
same,Potency,[8],inactive
same,outcome,[9],inactive
same,Potency,[10],inactive
same,Potency,[11],inactive
same,Potency,[12],inactive
same,Potency,[13],inactive
same,Potency,[14],inactive
ClCCCCCCCl,Potency,[1],inactive
same,outcome,[2],inactive
same,outcome,[3],inactive
same,outcome,[4],inactive
same,Potency,[5],inactive
same,Potency,[6],inactive
same,Potency,[7],inactive
same,Potency,[8],inactive
same,outcome,[9],inactive
same,Potency,[10],inactive
same,Potency,[11],inactive
same,Potency,[12],inactive
same,Potency,[13],inactive
same,Potency,[14],inactive
CCOC(=O)Nc1cccc(OC(=O)Nc2ccccc2)c1,Potency,[1],inactive
same,outcome,[2],inactive
same,outcome,[3],inactive
same,outcome,[4],inactive
same,Potency,[5],inactive
same,Potency,[6],inactive
same,Potency,[7],inactive
same,Potency,[8],inactive
same,outcome,[9],inactive
same,Potency,[10],inactive
same,Potency,[11],inactive
same,Potency,[12],inactive
same,Potency,[13],inactive
same,Potency,[14],27.3 µM (active)
COc1cccc(C=O)c1,Potency,[1],inactive
same,outcome,[2],inactive
same,outcome,[3],inactive
same,outcome,[4],inactive
same,Potency,[5],inactive
same,Potency,[6],inactive
same,Potency,[7],inactive
same,Potency,[8],inactive
same,outcome,[9],inactive
same,Potency,[10],inactive
same,Potency,[11],inactive
same,Potency,[12],inactive
same,Potency,[13],inactive
same,Potency,[14],inactive
CCCCCCCCBr,Potency,[1],inactive
same,outcome,[2],inactive
same,outcome,[3],inactive
same,outcome,[4],inactive
same,Potency,[5],inactive
same,Potency,[6],inactive
same,Potency,[7],inactive
same,Potency,[8],inactive
same,outcome,[9],inactive
same,Potency,[10],inactive
same,Potency,[11],inactive
same,Potency,[12],inactive
same,Potency,[13],inactive
same,Potency,[14],inactive
NC(=O)CS(=O)C(c1ccccc1)c1ccccc1 (stereo unspecified),Potency,[1],inactive
same,outcome,[2],inactive
same,outcome,[3],inactive
same,outcome,[4],inactive
same,Potency,[5],inactive
same,Potency,[6],inactive
same,Potency,[7],inactive
same,Potency,[8],inactive
same,outcome,[9],inactive
same,Potency,[10],inactive
same,Potency,[11],inactive
same,Potency,[12],inactive
same,Potency,[13],inactive
same,Potency,[14],inactive
CCC1(c2ccccc2)CCC(=O)NC1=O (stereo unspecified),Potency,[1],inactive
same,outcome,[2],inactive
same,outcome,[3],inactive
same,outcome,[4],inactive
same,Potency,[5],inactive
same,Potency,[6],inactive
same,Potency,[7],inactive
same,Potency,[8],inactive
same,outcome,[9],inactive
same,Potency,[10],inactive
same,Potency,[11],inactive
same,Potency,[12],inactive
same,Potency,[13],inactive
same,Potency,[14],inactive
ClCOCCl,Potency,[1],inactive
same,outcome,[2],inactive
same,outcome,[3],inactive
same,outcome,[4],inactive
same,Potency,[5],inactive
same,Potency,[6],inactive
same,Potency,[7],inactive
same,Potency,[8],inactive
same,outcome,[9],inactive
same,Potency,[10],inactive
same,Potency,[11],inactive
same,Potency,[12],inactive
same,Potency,[13],inactive
same,Potency,[14],inactive
Cc1cc(OC(=O)N(C)C)nn1C(=O)N(C)C,Potency,[1],inactive
same,outcome,[2],inactive
same,outcome,[3],inactive
same,outcome,[4],inactive
same,Potency,[5],inactive
same,Potency,[6],inactive
same,Potency,[7],inactive
same,Potency,[8],inactive
same,outcome,[9],inactive
same,Potency,[10],inactive
same,Potency,[11],inactive
same,Potency,[12],inactive
same,Potency,[13],inactive
same,Potency,[14],inactive
C=CC(=O)OCCN(C)C,Potency,[1],inactive
same,outcome,[2],inactive
same,outcome,[3],inactive
same,outcome,[4],inactive
same,Potency,[5],inactive
same,Potency,[6],inactive
same,Potency,[7],inactive
same,Potency,[8],inactive
same,outcome,[9],inactive
same,Potency,[10],inactive
same,Potency,[11],inactive
same,Potency,[12],inactive
same,Potency,[13],inactive
same,Potency,[14],inactive
CN(C)C(=O)Oc1cc(OC(=O)N(C)C)cc(C(O)CNC(C)(C)C)c1 (stereo unspecified),Potency,[1],inactive
same,outcome,[2],inactive
same,outcome,[3],inactive
same,outcome,[4],inactive
same,Potency,[5],inactive
same,Potency,[6],inactive
same,Potency,[7],inactive
same,Potency,[8],inactive
same,outcome,[9],inactive
same,Potency,[10],inactive
same,Potency,[11],inactive
same,Potency,[12],inactive
same,Potency,[13],inactive
same,Potency,[14],inactive
CC(Cc1ccccc1)NCCCCl (stereo unspecified),Potency,[1],inactive
same,outcome,[2],inactive
same,outcome,[3],inactive
same,outcome,[4],inactive
same,Potency,[5],inactive
same,Potency,[6],inactive
same,Potency,[7],inactive
same,Potency,[8],inactive
same,outcome,[9],inactive
same,Potency,[10],inactive
same,Potency,[11],inactive
same,Potency,[12],inactive
same,Potency,[13],inactive
same,Potency,[14],inactive
CCCC[N+](=O)[O-],Potency,[1],inactive
same,outcome,[2],inactive
same,outcome,[3],inactive
same,outcome,[4],inactive
same,Potency,[5],inactive
same,Potency,[6],inactive
same,Potency,[7],inactive
same,Potency,[8],inactive
same,outcome,[9],inactive
same,Potency,[10],inactive
same,Potency,[11],inactive
same,Potency,[12],inactive
same,Potency,[13],inactive
same,Potency,[14],inactive
